Compound activity (PubChem)
Pf growth 48h – inhibits P. falciparum growth in the first generation, 48 h; hit rate 5.9% among 310,000; P. falciparum luciferase growth in erythrocytes, 48 h; Potency, µM (doses to about 28.7 µM), actives largely listed as inhibitors
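Read-out is firefly luciferase luminescence from an integrated reporter in P. falciparum, so falling signal marks reduced parasite growth. Infected erythrocytes were at 2% hematocrit and 0.1% parasitemia (final) in Albumax-supplemented RPMI 1640.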
Shiga inhibitor – blocks Shiga toxin action in Vero cells | AID 2315 | Vero cells, Shiga toxin protein synthesis inhibition reporter | hit rate 9.2% among 290,000 | inhibition, % at 38.7 µM; in the data active means inhibition mostly above about 28%, no sharp cut-off; inactive means mostly below about 43%
Pf growth 96h – inhibits malaria parasite growth, 96 h. AID 504834. P. falciparum luciferase reporter growth, 96 h. hit rate 6.9% among 320,000. Potency, µM (titrated, usually from 28.7 µM), hits mostly inhibitors
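Erythrocytes infected with luciferase-expressing P. falciparum were dispensed at 2% hematocrit and 0.05% parasitemia (final), then incubated with compounds 96 hours at 37 C in 5% CO2. Luminescence after detection reagent addition reported growth.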
Cycloheximide cs – counter-screen hit for Shiga toxin inhibitors, cycloheximide | cell reporter, cycloheximide protein synthesis inhibition counterscreen | max response, % | hit rate 12% among 300,000 | AID 2314; in the data active means max response mostly above about 13%, no sharp cut-off; inactive means mostly below about 14%; further: read at 38.3 µM for the half of the compounds with a filed dose
LmPK inh – inhibitors of Leishmania mexicana pyruvate kinase; Q27686; purified LmPK, Kinase-Glo ATP luminescence, 1 h; Potency, µM (highest dose often 57.5 µM), hits mostly inhibitors; hit rate 0.37% among 290,000; AID 1721
Target sequence (Q27686 whole entry, looked up): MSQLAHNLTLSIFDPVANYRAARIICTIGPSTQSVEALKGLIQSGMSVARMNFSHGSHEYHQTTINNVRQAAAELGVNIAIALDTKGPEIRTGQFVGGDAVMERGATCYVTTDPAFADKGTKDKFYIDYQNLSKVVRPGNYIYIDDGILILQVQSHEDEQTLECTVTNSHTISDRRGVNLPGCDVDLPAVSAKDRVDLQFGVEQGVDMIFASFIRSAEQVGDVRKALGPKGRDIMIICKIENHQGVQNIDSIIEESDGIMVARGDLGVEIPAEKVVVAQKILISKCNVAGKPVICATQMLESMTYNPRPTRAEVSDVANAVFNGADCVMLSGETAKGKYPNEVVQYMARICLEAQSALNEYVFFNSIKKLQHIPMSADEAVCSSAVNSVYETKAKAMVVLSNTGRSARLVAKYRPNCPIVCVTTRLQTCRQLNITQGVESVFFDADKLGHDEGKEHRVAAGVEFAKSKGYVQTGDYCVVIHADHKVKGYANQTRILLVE
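Kinase-Glo luminescence read after 1 h RT reaction of 0.1 nM LmPK with 0.5 mM PEP and 0.1 mM ADP. Activity scaled between uninhibited and enzyme-free controls.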
Large screens that a line does not name were inactive. Shown are actives, neighbours in structure and some others; about 22% of the full set was active somewhere. Unless noted, the call rests on the fitted dose curve; in most records, active means well fitted inhibition curve with a large enough effect; inconclusive means small, poorly fitted or top-dose-only effect, or another doubt; inactive means no such curve, though single readings can be large or run the other way.

OCCN1CCN(c2ncnc3c2sc2nc(N4CCOCC4)c4c(c23)CCC4)CC1	Pf growth 48h 13µM
O=C(NC1CCCCC1)C1CCN(C(=O)NCc2ccccc2)CC1	none (no result: Pf growth 96h)
O=C(N/N=C/C=C/c1ccc([N+](=O)[O-])cc1)C1COc2ccccc2O1 (stereo not drawn)	Pf growth 96h 12µM
COCc1ccc([C@@H]2C[C@H]3CN(Cc4ccccc4C)C(=O)[C@]34CCCN24)o1	Shiga inhibitor 32, Pf growth 96h inconclusive, Cycloheximide cs 21
COc1ccc(C(=O)O/N=C(\N)c2ccccc2)c(OC)c1	Cycloheximide cs 32, LmPK inh inconclusive
Cc1ccccc1-c1nnn(CC(=O)N2CCN(C(=O)c3ccco3)CC2)n1	none (no result: Shiga inhibitor, Cycloheximide cs, LmPK inh)
Cn1cc(C(=O)NCC2COc3ccccc3O2)c(=O)c2cc(S(=O)(=O)N3CCCCC3)ccc21 (stereo not drawn)	Pf growth 48h 11.7µM (no result: Pf growth 96h)
COc1cc(NC(=O)C/C(C)=N/NC(=O)Cc2ccccc2)c(OC)cc1Cl	none
CN1CCN(c2ccc(CNC(=O)c3ccco3)cc2)CC1	none
CCOC(=O)c1ccc(N2C(=O)c3n[nH]c(-c4cccs4)c3C2c2ccc(CC)cc2)cc1 (stereo not drawn)	none (no result: Pf growth 48h, Pf growth 96h, LmPK inh)
COc1ccc(CC(=O)Nc2ccc(-c3nc4cc(C)ccc4o3)c(O)c2)cc1OC	Cycloheximide cs 32.7
COc1ccccc1NC(=O)C(C)N(C)Cc1ccc(Cl)s1 (stereo not drawn)	Pf growth 48h 8.28µM, Pf growth 96h inconclusive
CCN(Cc1ccccc1)C(c1ccccn1)c1nnnn1C(C)(C)CC (stereo not drawn)	Pf growth 48h inconclusive, LmPK inh inconclusive
CC(=O)N1CCN(Cc2nc3cc(NC(=O)c4ccccc4Cl)ccc3n2C)CC1	Pf growth 48h inconclusive
CCCC[C@@H]1CCCO[C@@](C(=O)NCCN2CCOCC2)(C(F)(F)F)C1	none (no result: Pf growth 48h, Pf growth 96h, LmPK inh)
Cc1cc(S(=O)(=O)Nc2ccc(C(=O)NCC(c3ccccc3)N(C)C)cc2)ccc1F (stereo not drawn)	Pf growth 96h 10µM
COCCn1c(C)cc(C(=O)CSc2nc(C)c(C)c(C)n2)c1C	Pf growth 96h inconclusive
CCN(CC)Cc1c(NC(=O)c2ccccc2)sc(C)c1C	none
Cc1c(-c2nc(N)nc(Nc3ccccc3F)n2)oc2ccccc12	Shiga inhibitor 186.8, Cycloheximide cs 57.1 (no result: Pf growth 96h)
Cc1[nH]n(C(N)=S)c(=O)c1N=Nc1ccc(S(=O)(=O)N2CCCC2)cc1	Cycloheximide cs 19.4
Cc1c(Cl)cccc1NC(=O)CSc1nncn1-c1ccccn1	none
Cc1c(Cl)c([N+](=O)[O-])nn1CC(=O)NC12CC3CC(CC(C3)C1)C2	Pf growth 96h inconclusive (no result: Pf growth 48h)
CCOC(=O)c1c(C)[nH]c(C(=O)C(C)Cl)c1C (stereo not drawn)	none
O=C(/C=C/c1ccc(Cl)cc1)NCc1cccs1	Shiga inhibitor 92, Cycloheximide cs 53
O=C(NC1CC1)C1CCN(c2ncccn2)CC1	none
O=C(Cn1nc(CNc2ccc(Br)cc2)[n+]2c1CCCCC2)c1ccc([N+](=O)[O-])cc1	Pf growth 48h 2.1µM, Pf growth 96h inconclusive
O=C(Nc1nc(-c2ccccn2)cs1)c1ccc(S(=O)(=O)N2CCCCC2)cc1	Pf growth 48h 3.3µM, Pf growth 96h 2.3µM
O=C(/C=C/c1ccccc1O)c1ccco1	Shiga inhibitor 61, Cycloheximide cs 30
Cc1ccnn1-c1ccc(C(=O)OCC(=O)Nc2ccc(F)cc2)cc1	none (no result: Shiga inhibitor, Cycloheximide cs, LmPK inh)
Cc1ccc(S(=O)(=O)Nc2nc(C)c(C(=O)NNS(=O)(=O)c3cc(C)ccc3C)s2)cc1	none
O=C(O)c1cc(NC(=O)c2ccc(Br)cc2)cc(NC(=O)c2ccc(Br)cc2)c1	none
CC(=O)c1ccc(N2CCN(C(=O)C3CCN(S(=O)(=O)c4cccs4)CC3)CC2)cc1	Pf growth 48h inconclusive
Cc1csc2ncc(C(=O)Nc3ccc4c(c3)OCCO4)c(=O)n12	Shiga inhibitor 117.3, Cycloheximide cs 58.5
CN(C)S(=O)(=O)N1CCCC(C(=O)c2ccc(C(F)(F)F)cc2)C1 (stereo not drawn)	Pf growth 96h 0.828µM
CC(=O)c1cccc(NC(=O)c2cc(-n3cnnc3)ccc2Cl)c1	none (no result: Pf growth 96h)
O=C(Nc1cccc(Cl)c1)c1ccc(-n2cncn2)c([N+](=O)[O-])c1	Pf growth 48h 12µM, Pf growth 96h inconclusive
Cn1cc(S(=O)(=O)N2CCCC2)cc1C(=O)NCc1ccccc1Cl	none
Cc1cc(C)cc(C(=O)NC(CC(N)=O)c2ccc(N3CCN(C)CC3)c([N+](=O)[O-])c2)c1 (stereo not drawn)	none
CNc1cnn(-c2ccccc2)c(=O)c1Cl	none
CC[C@H](C)[C@H](NC(=O)CNC(=O)[C@@H](NC(=O)[C@@H](NC(=O)[C@H](Cc1ccc(O)cc1)NC(=O)[C@H](CC(C)C)NC(=O)[C@H](C)NC(=O)[C@H](CCC(N)=O)NC(=O)CNC(=O)[C@@H]1CCCN1C(=O)CNC(=O)[C@H](Cc1ccccc1)NC(=O)[C@H](Cc1cnc[nH]1)NC(=O)[C@@H](NC(=O)CNC(=O)[C@H](CCCNC(=N)N)NC(=O)[C@H](CCCNC(=N)N)NC(=O)[C@@H](NC(=O)[C@H](CC(N)=O)NC(=O)[C@@H](N)CS)[C@@H](C)O)[C@@H](C)CC)[C@@H](C)O)[C@@H](C)O)C(=O)O	none (no result: Pf growth 48h, Pf growth 96h, LmPK inh)
CNc1ccc([N+](=O)[O-])cc1-c1nc2ccccc2[nH]c1=O	none
O=C(/C=C/c1cn(CC(O)CN2CCCCC2)c2ccccc12)c1ccccc1 (stereo not drawn)	Pf growth 48h 13µM, Pf growth 96h inconclusive
CCOC(=O)Cn1cc(/C=C(/C#N)C(=O)NC(C)C)c2ccccc21	none
CCc1cccc(C)c1NC(=O)c1cc(=O)[nH]c2ccc(S(=O)(=O)N3CCOCC3)cc12	none (no result: Shiga inhibitor, Cycloheximide cs, LmPK inh)
O=C(c1ccc2c(c1)N(Cc1ccccc1)CCS2)N1CCCCC1	Pf growth 48h inconclusive, Pf growth 96h 0.74µM
Cc1ccc(NC(=O)c2ccc3nc(N4CCOCC4)sc3c2)c(Cl)c1	Cycloheximide cs 16.3
CCN(CC1COc2ccccc2O1)S(=O)(=O)c1ccc(C)cc1 (stereo not drawn)	none
O=C(NC(=S)NCCc1ccccn1)c1ccco1	Cycloheximide cs 23
COc1ccc(NCc2nn(CC(=O)c3ccc(Br)cc3)c3[n+]2CCCCC3)cc1	Pf growth 48h 1.9µM, Pf growth 96h inconclusive
COc1cccc2sc(Nc3nc4ccc(NC(C)=O)cc4s3)nc12	Pf growth 48h inconclusive, Shiga inhibitor 44.0, Pf growth 96h inconclusive, Cycloheximide cs 21.8
Cc1ccc(S(=O)(=O)N2CCN(C(=O)c3ccc(-n4cncn4)c([N+](=O)[O-])c3)CC2)cc1C	Pf growth 48h inconclusive, Pf growth 96h 7.4µM (no result: Shiga inhibitor, Cycloheximide cs, LmPK inh)
COc1cccc(CNC(=O)c2ccc(C3SCCS3)cc2)c1	Pf growth 96h inconclusive, Cycloheximide cs 26.4
COc1cccc(Cl)c1NC(=O)N1CCN(c2ccnc3cc(Cl)ccc23)CC1	Pf growth 48h inconclusive, Pf growth 96h inconclusive
COc1ccc(CCNC(=S)N2CCC(Cc3ccccc3)CC2)cc1OC	Pf growth 96h inconclusive
CCOC(=O)C(Sc1ncnc2c1sc1nc(N3CCOCC3)c3c(c12)CCCC3)c1ccccc1 (stereo not drawn)	Pf growth 48h 1.7µM, Pf growth 96h inconclusive
CCc1nnc(NS(=O)(=O)c2ccc(N/C=C\C(=O)c3ccc4ccccc4c3)cc2)s1	Pf growth 96h inconclusive, Cycloheximide cs 24
O=C(NCC1CCCO1)c1ccc(COc2ccccc2Br)cc1 (stereo not drawn)	Shiga inhibitor active
COc1ccc(CN(C#N)c2nc(C)cc(C)n2)cc1	Pf growth 48h inconclusive, Pf growth 96h 7.4µM
O=C1/C(=C/c2cccc([N+](=O)[O-])c2)N2CCC1CC2	none
CCC(=O)C(C#N)(c1ccc(OC)c(OC)c1)C(C)C (stereo not drawn)	none (no result: Shiga inhibitor, Cycloheximide cs, LmPK inh)
O=C(COc1ccccc1)Nc1nnc(S(=O)(=O)N2CCCCCC2)s1	none
O=C(NCCN1C(=O)C2C3C=CC(C3)C2C1=O)Nc1cccnc1 (stereo not drawn)	none (no result: Pf growth 48h)
